Consider 43 compounds from ChEMBL document CHEMBL4888484, “Replenishing the malaria drug discovery pipeline: Screening and hit evaluation of the MMV Hit Generation Library 1 (HGL1) against asexual blood stage Plasmodium falciparum ,using a nano luciferase reporter read-out” (2022).

About 540 (0.36%) of roughly 150,000 compounds showed an effect of 50% or more. The sample as a whole holds a higher share of strong results than the screen did.

The experiment relates to Plasmodium falciparum. The experiment in a line: Primary screen in NF54 nanoGlo assay, in single point, at 2uM, 72h; a lower Z score goes with more inhibition. Type of experiment: functional, Erythrocyte. The following applies: timepoint 72 hour.
In general, % Inhibition refers to the relative decrease from the control value, in per cent. As to `Cc1cc(C(=O)NCCOc2ccccc2)c(C)s1`, the “% Inhibition” value was found to be -17% and the Z score was 2.3.

As to `OC1CCCCC1N1CCc2sccc2C1` (stereo unspecified), the “% Inhibition” value worked out at -21% and the Z score was determined as 2.66.

As to `N#Cc1cc(OCC(F)F)nc2ccccc12`, the “% Inhibition” value is listed as -5% and the Z score worked out at 0.76.

Regarding `O=C(Cc1ccc(N(Cc2cccc(F)c2)C(=O)C2CCCC2)cc1)NCCN1CCCCC1`, the “% Inhibition” value is 59% and the Z score is listed as -9.89.

Turning to `Cc1c(C)n(C[C@@H](O)Cn2ccnc2C)c2c(Cl)cccc12`, the “% Inhibition” value is on record as -5% and the Z score is 0.7.

As for `COc1cccc(NC(=O)Cc2c(C)nn(-c3nc(-c4ccc(C)cc4)cs3)c2C)c1`, the “% Inhibition” value is -13% and the Z score worked out at 1.45.

Take `COc1cccc(CN2CC[C@H]3C(=O)NCCCCCCN(Cc4ccncc4)[C@@H]3C2)n1`: the “% Inhibition” value is on record as -5% and the Z score is listed as 0.65.

`CC1(C)CN(C(=O)c2c(O)cnc3c(F)cccc23)C1C1CCCO1` (stereo unspecified): the “% Inhibition” value is recorded as -4% and the Z score stood at 0.64.

For the compound `CNC(=O)c1ccc(OC)c(-c2ccc(NCCN3CCOCC3)nc2)c1`, the “% Inhibition” value is -7% and the Z score came out at 1.05.

As to `O=C(NC(C1CC1)C1CC1)c1coc(COc2cccc(F)c2)n1`, the “% Inhibition” value is -6% and the Z score came out at 1.01.

As for `CCN(CC)S(=O)(=O)c1ccc(F)c(C(=O)OCCNC(C)=O)c1`, the “% Inhibition” value stood at -10% and the Z score is 0.84.

In the case of `COc1cccc(NC(=O)c2cc(C(=O)Nc3cccc(OC)c3)cc(N3C(=O)c4ccccc4C3=O)c2)c1`, the “% Inhibition” value was 18% and the Z score is reported as -2.84.

With `O=C(COc1ccc(Br)cc1)N1CCN(S(=O)(=O)c2ccc3ccccc3c2)CC1`, the “% Inhibition” value is given as -3% and the Z score is on record as 0.36.

For `CC(C)NC(=O)CN(C)CC(=O)Nc1cc(C2CCCC2)nn1-c1ccccc1`, the “% Inhibition” value is recorded as 1% and the Z score came to -0.16.

With `CCOc1cccc(-c2ccc3nc(-c4cccc(OC)c4)c(CCC(=O)NCCN4CCCC4)n3c2)c1`, the “% Inhibition” value was found to be 59% and the Z score was -11.14.

`O=C1O[C@H]2CN(CCCc3ccccc3)C[C@H]2N1Cc1ccccn1`: the “% Inhibition” value is reported as -16% and the Z score is listed as 1.43.

In the case of `OCCN(CCO)c1ccc(C(c2ccccc2Cl)c2ccc(N(CCO)CCO)cc2Cl)c(Cl)c1`, the “% Inhibition” value is -9% and the Z score was 1.44.

As to `CCOc1ccc(NC(=O)C2CCN(c3c(C(=O)N(CC)CC)cnc4snc(C)c34)CC2)cc1`, the “% Inhibition” value is 5% and the Z score was -0.93.

On to `c1csc([C@@H]2CN(c3ncnc4sccc34)CCO2)n1`, for which the “% Inhibition” value is listed as 5% and the Z score turned out to be -0.74.

With `Cc1cccc(N2C(=O)C3C4C=CC(C4=C4CCCCC4)C3C2=O)c1` (stereo unspecified), the “% Inhibition” value stood at 0% and the Z score is on record as 0.03.

Turning to `CC[C@@H](COc1ccccc1)NC(=O)CC1CCNCC1`, the “% Inhibition” value is given as 9% and the Z score is -1.66.

Take `COc1ccc(-n2c(-c3sc(Nc4ccc(Cl)cc4)nc3C)nc3ccccc3c2=O)cc1`: the “% Inhibition” value was -3% and the Z score stood at 0.38.

Take `COc1ccc(NC(=O)CN2C(=O)[C@H]3CCCC3=Nc3ccccc32)cc1`: the “% Inhibition” value is given as 1% and the Z score is listed as -0.17.

For `CCc1nc(C)cc(N(C)CCn2nc(C)cc2C)n1`, the “% Inhibition” value is recorded as -18% and the Z score is given as 1.72.

Take `NC(=O)c1ccc(C(=O)OC2CCCCCC2)cn1`: the “% Inhibition” value was 3% and the Z score is -0.42.

Take `CS(=O)(=O)N1CCC(Nc2ncnc3cc(Cl)ccc23)CC1`: the “% Inhibition” value was 18% and the Z score was -2.07.

For the compound `CN(CC(F)(F)F)C(=O)CN1C(=O)c2ccccc2C(C)(C)C1=O`, the “% Inhibition” value was 2% and the Z score turned out to be -0.16.

As for `CC(C)(C)n1nc2nc(NCCN3CCCCC3)nc(-c3ccc(F)c(Cl)c3)c2c1N`, the “% Inhibition” value worked out at 75% and the Z score was -7.01.

Regarding `CCOc1cc(C(c2c(C)n(C)n(-c3ccccc3)c2=O)c2c(C)n(C)n(-c3ccccc3)c2=O)ccc1OCc1ccccc1`, the “% Inhibition” value was determined as 75% and the Z score was -5.78.

For the compound `O=C(c1ccc(-c2noc(C(F)(F)F)n2)cc1)N1CCC1`, the “% Inhibition” value is on record as 29% and the Z score amounted to -3.23.

As to `C[C@H]1CCN(Cc2ccncc2)CCN1Cc1ccccc1`, the “% Inhibition” value amounted to -16% and the Z score is 3.16.

As to `O=C(c1ccccc1)C1C(c2ccccc2)N1C(=O)c1cccc(Cl)c1` (stereo unspecified), the “% Inhibition” value is -7% and the Z score was 0.84.

On to `O=C1c2ccc(O)cc2C(=O)N1c1ccc(N(c2ccccc2)c2ccc(N3C(=O)c4ccc(O)cc4C3=O)cc2)cc1`, for which the “% Inhibition” value was 8% and the Z score is -1.03.

As to `O=C(N[C@@H](Cn1nccn1)c1ccccc1)c1cc(-c2ccccc2)n[nH]1`, the “% Inhibition” value is given as -4% and the Z score is given as 0.69.

Consider `CN(Cc1ccsc1)C(=O)c1cccs1`, for which the “% Inhibition” value amounted to -2% and the Z score is recorded as 0.22.

In the case of `Cc1cc(C(=O)Nc2cccc(C(F)(F)F)c2)cc2c1N(C)S(=O)(=O)c1ccccc1-2`, the “% Inhibition” value is -3% and the Z score was 0.47.

`C[N+]12CCCC[C@@H]1[C@H](COC(=O)c1ccccc1Cl)CCC2` (stereo partly specified): the “% Inhibition” value was 7% and the Z score is recorded as -0.65.

Turning to `Cc1nc(N2CCCC2)nc(C)c1NC(=O)c1cccc(F)c1`, the “% Inhibition” value was -5% and the Z score is 0.84.

Take `COc1ccc(CCNC(=O)N2CC=C(C(F)(F)F)CC2)cc1F`: the “% Inhibition” value is given as 6% and the Z score was -1.17.

`COCCCN(Cc1ccco1)C[C@H](O)COC(C)(C)C`: the “% Inhibition” value was 2% and the Z score is reported as -0.27.

Turning to `CC(C)(C)c1ccc(=O)n(CC2CN(c3cnsn3)C2)n1`, the “% Inhibition” value is recorded as -16% and the Z score is 2.38.

In the case of `CCNC(=O)N1CC[C@H](Oc2ccc3ccccc3n2)C1`, the “% Inhibition” value is 57% and the Z score is on record as -3.

Regarding `CCc1c(C)nc(C)nc1N1CC[C@H](NC(=O)c2cc(C)on2)[C@@H](O)C1`, the “% Inhibition” value was 8% and the Z score stood at -1.41.
